The results in this text go back to PubChem BioAssay (Tox21).

Experiment [1] in a line: qHTS assay to identify small molecule antagonists of the glucocorticoid receptor (GR) signaling pathway - cell viability counter screen (AID 720693). Further: nearly all actives have a fitted effect of over 55% in size.
Experiment [2] in a line: qHTS assay for identifying genotoxic compounds that show differential cytotoxicity against isogenic chicken DT40 cell lines with known DNA damage response pathways - Rad54/Ku70 mutant cell line (AID 743015). Further: nearly all actives have a fitted effect of over 60% in size. Further: potency means the concentration at half of the fitted maximal effect. In general terms: In qHTS, concentration-response curves come from the screen itself.
For experiment [3], the target named is Androgen receptor (Homo sapiens) (UniProt P10275). Nature of the experiment: qHTS assay to identify small molecule antagonists of the androgen receptor (AR) signaling pathway (AID 743035; active means well fitted inhibition curve with a large enough effect in the signal ratio in the repeat runs, not every such curve was filed as active; the % refers to the signal ratio; further: potency means the concentration at half of the fitted maximal effect). In a few lines:
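Steps: seed AR-UAS-bla GripTite HEK293 cells, incubate 4 h at 37C; pin in test compound, then add agonist R1881; incubate 16 h at 37C; add LiveBLAzer B/G FRET substrate, 2 h at room temperature; read fluorescence.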

For experiment [4] the target is unchanged. Nature of the experiment: qHTS assay to identify small molecule agonists of the androgen receptor (AR) signaling pathway (AID 743036; active means well fitted activation curve with a large enough effect in the signal ratio in the repeat runs, with a control signal flat, not every such curve was filed as active; the % refers to the signal ratio; further: potency means the concentration at half of the fitted maximal effect). Summed up:
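AR-bla HEK293 cells, 2,000/well; 4 h preincubation 37C/5% CO2; compound (DMSO) 16 h at 37C; LiveBLAzer B/G FRET substrate 2 h RT; fluorescence intensity read-out.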

For experiment [5] the target is unchanged. Nature of the experiment: qHTS assay to identify small molecule agonists of the androgen receptor (AR) signaling pathway using the MDA cell line (AID 743040; further: nearly all actives have a fitted effect of over 20% in size; further: potency means the concentration at half of the fitted maximal effect). In a few lines:
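Agonist activity is measured as luciferase luminescence in human MDA-kb2 cells whose MMTV reporter responds to both AR and GR. Compounds in DMSO incubate 16 h at 37C, 0% CO2, and ONE-Glo is read after 30 min.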

Experiment [6] is described as follows: qHTS assay to identify small molecule antagonists of the androgen receptor (AR) signaling pathway using the MDA cell line - cell viability counter screen (AID 743041; further: nearly all actives have a fitted effect of over 45% in size). In a few lines:
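qHTS viability read-out; MDA-kb2 AR-luc; R1881-stimulated; 16 h exposure at 37C, 0% CO2; CellTiter-Fluor, 30 min; fluorescence intensity.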

The target of experiment [7] is Androgen receptor (Homo sapiens) (UniProt P10275). The experiment can be described thus: qHTS assay to identify small molecule antagonists of the androgen receptor (AR) signaling pathway using the MDA cell line (AID 743042; further: nearly all actives have a fitted effect of over 55% in size; further: potency means the concentration at half of the fitted maximal effect). Summed up: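 MDA-kb2 cells (human breast carcinoma, stably carrying an MMTV-luciferase reporter responsive to AR and GR) were plated at 3,000 cells/well and preincubated 5 hr at 37C, then given compound plus R1881 agonist for 16 h. ONE-Glo luminescence was read.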
Sequence of Androgen receptor (Homo sapiens) (P10275 whole entry, looked up): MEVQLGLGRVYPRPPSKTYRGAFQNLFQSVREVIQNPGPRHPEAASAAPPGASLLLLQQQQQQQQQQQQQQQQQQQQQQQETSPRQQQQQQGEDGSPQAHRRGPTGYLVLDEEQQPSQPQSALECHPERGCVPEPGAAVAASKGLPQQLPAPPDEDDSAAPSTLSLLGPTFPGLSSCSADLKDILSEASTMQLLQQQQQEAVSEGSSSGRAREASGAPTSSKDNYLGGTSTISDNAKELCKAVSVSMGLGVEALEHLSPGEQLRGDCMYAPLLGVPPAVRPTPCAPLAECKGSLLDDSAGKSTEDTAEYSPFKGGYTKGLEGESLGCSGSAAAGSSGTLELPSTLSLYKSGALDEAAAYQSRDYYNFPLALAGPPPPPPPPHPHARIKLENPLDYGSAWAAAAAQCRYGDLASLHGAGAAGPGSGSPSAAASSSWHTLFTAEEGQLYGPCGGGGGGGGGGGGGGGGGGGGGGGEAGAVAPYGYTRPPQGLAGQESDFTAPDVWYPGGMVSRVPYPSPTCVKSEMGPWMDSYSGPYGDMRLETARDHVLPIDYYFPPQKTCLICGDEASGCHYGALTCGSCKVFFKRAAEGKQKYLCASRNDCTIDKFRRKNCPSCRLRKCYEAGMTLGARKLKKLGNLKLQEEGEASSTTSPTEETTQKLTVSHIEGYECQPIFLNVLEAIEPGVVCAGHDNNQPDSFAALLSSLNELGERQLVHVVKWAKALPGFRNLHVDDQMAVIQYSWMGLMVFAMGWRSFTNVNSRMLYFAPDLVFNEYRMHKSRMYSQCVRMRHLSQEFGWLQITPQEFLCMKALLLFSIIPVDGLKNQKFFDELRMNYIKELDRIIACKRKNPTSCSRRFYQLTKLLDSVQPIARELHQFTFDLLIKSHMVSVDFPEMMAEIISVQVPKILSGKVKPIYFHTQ

The nature of experiment [8]: qHTS assay to identify small molecule antagonists of the androgen receptor (AR) signaling pathway - cell viability counter screen (AID 743033; further: nearly all actives have a fitted effect of over 45% in size; further: potency means the concentration at half of the fitted maximal effect).
Experiment [9] in a line: qHTS assay for identifying genotoxic compounds that show differential cytotoxicity against isogenic chicken DT40 cell lines with known DNA damage response pathways - wild type cell line (AID 743012). Further: nearly all actives have a fitted effect of over 60% in size. Further: potency means the concentration at half of the fitted maximal effect. Summed up:
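Cytotoxicity in repair-proficient parental chicken DT40 cells serves as the comparator for Rad54/Ku70- and Rev3-deficient lines. Cells were exposed to compounds for 40 h at 37 C/5% CO2, and ATP-based luminescence (CellTiter-Glo) measured viability.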

Experiment [10] can be described thus: qHTS assay for identifying genotoxic compounds that show differential cytotoxicity against isogenic chicken DT40 cell lines with known DNA damage response pathways - Rev3 mutant cell line (AID 743014). Further: nearly all actives have a fitted effect of over 55% in size. Further: potency means the concentration at half of the fitted maximal effect.

Inconclusive results are not listed. Activity calls are given as the source filed them. Unless noted, the call rests on the fitted dose curve; in most records, active means well fitted curve in the direction sought with a large enough effect in the repeat runs; inconclusive means weak or mixed curves; inactive means no such curve, though single readings can be large; an effect the other way counts as inactive or inconclusive.

Take `CO[C@H]1C[C@H](O[C@H]2[C@H](C)[C@@H](O[C@@H]3O[C@H](C)C[C@H](N(C)C)[C@H]3OC(C)=O)[C@@H](C)C[C@]3(CO3)C(=O)[C@H](C)[C@@H](OC(C)=O)[C@@H](C)[C@@H](C)OC(=O)[C@@H]2C)O[C@@H](C)[C@@H]1OC(C)=O`: the Potency result in [1], in experiment [2], in experiment [3], in experiment [4], in [5] and in [6] was “inactive” in each case. For the same compound, the Potency result in experiment [7] was “inactive”.
As to `CC(C)CN(C[C@@H](O)[C@H](Cc1ccccc1)NC(=O)O[C@@H]1CCOC1)S(=O)(=O)c1ccc(N)cc1`, the Potency entry in experiment [1], in experiment [8], in [4], in experiment [5] and in experiment [7] was “inactive” each time. Moreover, the Potency in [3] is 26.8 µM (active).
Consider `COc1cc(C)c(/C=C/C(C)=C/C=C/C(C)=C/C(=O)O)c(C)c1C`, for which the Potency entry in experiment [1], in experiment [8], in [5], in experiment [6] and in [7] was “inactive” each time.
Regarding `CC(=O)OCC(=O)[C@@]1(O)[C@H](C)C[C@H]2[C@@H]3C[C@H](F)C4=CC(=O)C=C[C@]4(C)[C@H]3[C@@H](O)C[C@@]21C`, the Potency result in [1], in experiment [8] and in experiment [7] was “inactive” in each case. Also, the Potency in experiment [4] was 1.34 µM (active); in experiment [5], 0.0298 µM (active).
With `CC(C)CN(C[C@@H](O)[C@H](Cc1ccccc1)NC(=O)O[C@H]1CO[C@H]2OCC[C@H]21)S(=O)(=O)c1ccc(N)cc1`, the Potency entry in [1] and in [6] was “inactive” in each case. In addition, the Potency in experiment [2] was 29.8 µM (active).
Take `COc1ccc(C[C@@H](C)NC[C@H](O)c2ccc(O)c(NC=O)c2)cc1`: the Potency result in experiment [1], in experiment [8] and in experiment [6] was “inactive” each time.
As for `C#C[C@]1(O)CC[C@H]2[C@@H]3CCC4=CC(=O)CC[C@@H]4[C@H]3C(=C)C[C@@]21CC`, the Potency result in experiment [1] and in experiment [8] was “inactive” throughout.
For `COC(=O)[C@H]1[C@H]2C[C@@H]3c4[nH]c5cc(OC)ccc5c4CCN3C[C@H]2C[C@@H](OC(=O)/C=C/c2cc(OC)c(OC)c(OC)c2)[C@@H]1OC`, the Potency result in experiment [1], in experiment [8], in [5], in experiment [6] and in experiment [7] was “inactive” each time.
Turning to `COCC(=O)Nc1cc(Sc2ccccc2)ccc1N=C(NC(=O)OC)NC(=O)OC`, the Potency entry in experiment [1], in experiment [8] and in experiment [6] was “inactive” throughout.
In the case of `CCC[C@@H]1C[C@@H](C(=O)N[C@@H]([C@H]2O[C@H](SC)[C@H](O)[C@@H](O)[C@H]2O)[C@H](C)Cl)N(C)C1`, the Potency result in experiment [1], in experiment [8] and in [6] was “inactive” throughout.
Consider `C[N+](C)(CCCCCC[N+](C)(C)C1c2ccccc2-c2ccccc21)C1c2ccccc2-c2ccccc21`, for which the Potency entry in [1], in experiment [8] and in experiment [6] was “inactive” throughout.
As to `c1ccc2cc(C3=NCCN3)ccc2c1`, the Potency result in experiment [1], in experiment [8] and in experiment [6] was “inactive” each time. Also, in experiment [2], the Potency was 18.8 µM (active).
As for `O=C(CCCN1CCC(n2c(=S)[nH]c3ccccc32)CC1)c1ccc(F)cc1`, the Potency in [9] is 11.9 µM (active); in [10] it was 18.8 µM (active); in experiment [2], 16.8 µM (active).
Regarding `Cc1nnc(C(C)C)n1C1C[C@H]2CC[C@@H](C1)N2CC[C@H](NC(=O)C1CCC(F)(F)CC1)c1ccccc1` (stereo not given in full), the Potency entry in experiment [9], in [10], in experiment [2], in experiment [8] and in experiment [6] was “inactive” in each case.
Turning to `CC(C)Cc1ccc([C@@H](C)C(=O)NS(C)(=O)=O)cc1`, the Potency entry in experiment [8] and in experiment [6] was “inactive” each time.
As for `C=C1C(=C/C=C2\CCC[C@]3(C)[C@@H]([C@H](C)/C=C/[C@H](C)C(C)C)CC[C@@H]23)C[C@@H](O)C[C@@H]1O`, the Potency in [9] is 13.3 µM (active); in experiment [10] it was 21.1 µM (active); in [2], 16.8 µM (active). Also, the Potency result in [4], in experiment [5] and in [6] was “inactive” throughout.
As to `CO[C@H]1C[C@@H]2CC[C@@H](C)[C@@](O)(O2)C(=O)C(=O)N2CCCC[C@H]2C(=O)O[C@H]([C@H](C)C[C@@H]2CC[C@@H](OC(=O)C(C)(CO)CO)[C@H](OC)C2)CC(=O)[C@H](C)/C=C(\C)[C@@H](O)[C@@H](OC)C(=O)[C@H](C)C[C@H](C)/C=C/C=C/C=C/1C`, the Potency result in experiment [9], in [10], in [2], in experiment [8] and in experiment [6] was “inactive” throughout.
Turning to `C=C1C(=O)O[C@H]2[C@H]1CC/C(C)=C\CC[C@@]1(C)O[C@@H]21`, the Potency is 2.98 µM (active) in experiment [9]; 2.98 µM (active) in experiment [10]; 4.22 µM (active) in experiment [2]; 23.9 µM (active) in experiment [8]; 23.9 µM (active) in experiment [3]; 6.68 µM (active) in experiment [7]. Further, in [5], the Potency result was “inactive”.
With `C[C@@H]1CCC2[C@@H](C)[C@@H](O)O[C@@H]3O[C@@]4(C)CC[C@@H]1[C@@]23OO4` (stereo not given in full), the Potency in experiment [9] was 0.119 µM (active); in [10], 0.133 µM (active); in experiment [2], 0.0473 µM (active).
Consider `CC[C@@H](C(=O)[C@@H](C)[C@@H](O)[C@H](C)[C@@H]1O[C@@H]([C@@H](CC)C(=O)O)CC[C@@H]1C)[C@H]1O[C@]2(C=C[C@@H](O)[C@]3(CC[C@@](C)([C@H]4CC[C@](O)(CC)[C@H](C)O4)O3)O2)[C@H](C)C[C@@H]1C`, for which the Potency in experiment [10] is 0.944 µM (active); in [2] it was 1.19 µM (active); in experiment [8] it was 1.51 µM (active).
In the same order, the values of `CC(C)N=c1cc2n(-c3ccc(Cl)cc3)c3ccccc3nc-2cc1Nc1ccc(Cl)cc1` are 11.4 µM (active), 12.7 µM (active) and “inactive”.
Consider `CCCC1([C@H](O)C/C=C/[C@H]2[C@H](O)CC(=O)[C@@H]2CCCCCCC(=O)OC)CCC1`, for which the figures for the Potency in [9], in [2] and in [8] were 11.9 µM (active), 13.3 µM (active) and 16.9 µM (active), respectively. Also, the Potency entry in experiment [5] and in experiment [7] was “inactive” each time.
Turning to `C=CC[C@@H]1/C=C(\C)C[C@H](C)C[C@H](OC)[C@H]2O[C@@](O)(C(=O)C(=O)N3CCCC[C@H]3C(=O)O[C@H](/C(C)=C/[C@@H]3CC[C@@H](O)[C@H](OC)C3)[C@H](C)[C@@H](O)CC1=O)[C@H](C)C[C@@H]2OC`, the Potency in [9] is 5.31 µM (active); in experiment [10] it was 4.22 µM (active); in experiment [2], 6.68 µM (active); in experiment [3] it was 16.9 µM (active). In addition, the Potency entry in [8], in experiment [4], in experiment [5] and in experiment [7] was “inactive” each time.
Turning to `CCCCCCCCCCCCCCCC(=O)OC[C@@H](COP(=O)([O-])OCC[N+](C)(C)C)OC(=O)CCCCCCCCCCCCCCC`, the Potency entry in [9], in experiment [2], in [8], in experiment [3], in experiment [4] and in experiment [5] was “inactive” each time. The Potency result in experiment [7] is “inactive”.
Take `O=C(O)CCC/C=C\C[C@@H]1[C@@H](/C=C/[C@@H](O)COc2cccc(Cl)c2)[C@H](O)C[C@@H]1O`: the Potency result in experiment [9], in [10], in experiment [2], in experiment [8], in experiment [3] and in [4] was “inactive” each time. The Potency result in experiment [5], in experiment [6] and in experiment [7] was “inactive” each time.
